# Assay outcomes (PubChem)
# gsp ag = agonists of gsp mutant (McCune-Albright syndrome); gsp mutant cells, cAMP HTRF, 30 min; Potency, µM (top dose mostly 76.9 µM), without a hit: at the top dose activation (cAMP increase), usual class: activators; hit rate 0.13% among 340,000; AID 624287; active = well fitted activation curve with a large enough effect; inconclusive = small, poorly fitted or top-dose-only effect, or another doubt; inactive = no such curve, though single readings can be large or run the other way; cell line not stated here;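 note: phosphodiesterase inhibitor Ro 20-1724 added with compounds to block cAMP breakdown; potency is the fitted concentration of half-maximal effect; nearly all actives have a fitted effect of over 60% in size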
#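 Cells in DMEM/10% FBS with G418 were pretreated with compounds in DMSO plus […] (300 uM stock) for 30 min at 37C. cAMP was measured by HTRF (cAMP-d2 plus anti-cAMP antibody-K) after 30 min at room temperature.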
# TSHR antagonist = human thyrotropin receptor antagonism. TSHR-expressing cells, TSH-stimulated cAMP HTRF, 2 h; stronger effect = lower value. hit rate 0.2% among 330,000. AID 504810. activity change, negative = inhibition, % at 11.5 µM. P16473;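 active = activity change below a set negative limit, meaning inhibition stronger than a set level, cut at about -70% in these data; inconclusive = activity change between two set negative limits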; note: % is set by controls: 0 for no effect and ±100 for the full control effect
# Target sequence (P16473 whole entry, looked up): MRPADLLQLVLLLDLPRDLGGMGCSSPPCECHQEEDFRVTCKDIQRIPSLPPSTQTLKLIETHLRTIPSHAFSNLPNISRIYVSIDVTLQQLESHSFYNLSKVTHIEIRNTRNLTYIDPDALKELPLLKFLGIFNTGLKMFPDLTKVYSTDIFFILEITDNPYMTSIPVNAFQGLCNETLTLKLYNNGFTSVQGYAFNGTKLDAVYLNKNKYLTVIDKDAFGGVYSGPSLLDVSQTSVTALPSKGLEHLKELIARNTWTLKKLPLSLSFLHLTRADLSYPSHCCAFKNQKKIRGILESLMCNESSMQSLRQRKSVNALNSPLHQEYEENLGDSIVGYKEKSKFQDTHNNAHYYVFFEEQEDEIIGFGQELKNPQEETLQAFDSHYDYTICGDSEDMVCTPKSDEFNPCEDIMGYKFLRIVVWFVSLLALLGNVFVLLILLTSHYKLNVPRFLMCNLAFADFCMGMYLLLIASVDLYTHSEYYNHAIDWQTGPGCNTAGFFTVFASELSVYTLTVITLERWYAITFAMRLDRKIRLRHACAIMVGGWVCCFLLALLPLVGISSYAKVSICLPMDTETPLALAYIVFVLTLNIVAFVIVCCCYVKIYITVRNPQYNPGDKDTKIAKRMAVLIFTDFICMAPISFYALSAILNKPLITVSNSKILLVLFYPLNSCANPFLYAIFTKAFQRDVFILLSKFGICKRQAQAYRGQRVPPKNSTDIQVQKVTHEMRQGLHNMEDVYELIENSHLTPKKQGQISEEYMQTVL
#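 Read-out is FRET at 665 nm (cryptate excitation 337 nm) from a cryptate-tagged anti-cAMP antibody, competed by cell cAMP against cAMP-d2. Compounds are tested on freshly harvested TSHR cells challenged with 4nM TSH (EC80) for 2 hours at 37 deg C.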
# gsp antagonist = gsp mutant antagonism; gsp-mutant cells, cAMP HTRF, 30 min; Potency, µM (top dose mostly 76.9 µM), for inactives: at the top dose activity change, negative = inhibition, hits mostly inhibitors; hit rate 0.4% among 340,000; AID 624288; calls by dose curve; cell line not stated here;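 note: intracellular cAMP measured with PDE inhibitor Ro 20-1724 present during compound exposure; potency is the fitted concentration of half-maximal effect; % is set by controls: 0 for no effect and ±100 for the full control effect; nearly all actives have a fitted effect of over 65% in size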
#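 Cells in G418 medium, seeded 16-24 h, 37C; buffer exchange to DPBS + 1 mM CaCl2, 0.5 mM MgCl2, 0.05% BSA; cpds in DMSO + […] (300 uM stock), 30 min 37C; HTRF cAMP detection.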
# RXFP1 agonist = activates the human relaxin receptor RXFP1; AID 2676; HEK293T-RXFP1 cAMP TR-FRET, 30 min; response scale: percent of porcine relaxin response, buffer zero; Potency, µM (doses to about 57.5 µM), for inactives: at the highest dose activation, usual class: activators; Q9HBX9; hit rate 0.3% among 370,000; active = well fitted activation curve with a large enough effect; inconclusive = small, poorly fitted or top-dose-only effect; note: potency is the fitted concentration of half-maximal effect; % is set by controls: 0 for no effect and ±100 for the full control effect; nearly all actives have a fitted effect of over 60% in size
#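 HEK293T cells stably expressing RXFP1 were pretreated with the PDE4 inhibitor Ro 20174, exposed to compounds for 30 min at 37C, lysed, and cAMP was read by TR-FRET. Data normalized to buffer (basal) and 29 nM porcine relaxin (100%).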
# RXFP1 antagonist = antagonists of human relaxin receptor RXFP1 | HEK293-RXFP1, relaxin-stimulated cAMP HTRF, 30 min; stronger effect = lower value | activity change, negative = inhibition, % at 57.5 µM | hit rate 0.59% among 350,000 | AID 1259400;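 active = activity change of -60% or lower, but not beyond a set lower limit; inconclusive = change between -60% and -40%, or beyond the set limit; inactive = change above -40%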; note: % is set by controls: 0 for no effect and ±100 for the full control effect
# Active calls of the source: *; ? = inconclusive; / = not tested or not shown; ! = not confirmed by another sample; [ ] = another dose, or the depositor's remark. Sampled rows, rich in hits. Any-hit rate of the full collection: about 1%.
SMILES,gsp ag,TSHR antagonist,gsp antagonist,RXFP1 agonist,RXFP1 antagonist
Cc1cccc(N2CCN(C(=O)CCn3c(=S)[nH]c4cc5c(cc4c3=O)OCO5)CC2C)c1 (stereo not drawn),21.4%,-17.2,-18.6%,0.1%,-77.2*
CC(C)Cn1c(-c2csc3c2CCCC3)n[nH]c1=S,-4.8%,-82.5*,2.0%,-0.6%,-3.1
NC(=O)c1cc2ccccc2o/c1=N/NC(=O)c1cccc(Cl)c1,?,-78.5*,1.6%,1.1%,3.0
C#CC1(O)CC[C@H]2[C@@H]3CCC4=CCCC[C@@H]4[C@H]3CC[C@@]21C (stereo partly drawn),/,/,/,/,7.0
O=C(CCN1C(=O)/C(=C/c2ccc(F)cc2)SC1=S)NNC(=O)c1ccncc1,-11.0%,3.4,?,-0.9%,-3.9
COc1ccc(C2/C(=C(\O)c3ccc4c(c3)OCCO4)C(=O)C(=O)N2Cc2cccnc2)cc1OC (stereo not drawn),24.2%,3.7,13.1%,18.5%,4.2
O=C(NCCN1CCN(c2cccc(Cl)c2)CC1)c1ccc(CSc2nc3ccncc3[nH]2)cc1,17.0%,-11.2,31.6µM*,2.5%,-5.2
Cc1ccc(-c2nnc(Nc3cccc(C(F)(F)F)c3)c3ccccc23)cc1S(=O)(=O)N1CCOCC1,/,/,/,-2.2%,1.0
O=c1oc(C2(O)CCCCC2)cc2ccc(Br)cc12,/,-11.8,5.5%,4.1%,/
NNC(=S)Nc1cccc(-c2n[nH]c(=S)o2)c1,10µM*,-3.6,1.2%,?,-8.5
CCOC(=O)c1c(NC(=O)COc2cccc(C(F)(F)F)c2)sc2c1CCCCC2,/,/,/,-0.3%,-5.9
CC1(C)[C@@H](OC(=O)CCC(=O)O)CC[C@]2(C)[C@H]3C(=O)C=C4[C@@H]5C[C@@](C)(C(=O)O)CC[C@]5(C)CC[C@@]4(C)[C@]3(C)CC[C@@H]12,/,/,/,/,-37.5
COc1ccc(C(=O)CCC(=O)N2CCN(c3cccc(Cl)c3)CC2)cc1,?,-11.6,35.5µM*,1.5%,-12.2
Cc1ccc(S(=O)(=O)N(C)c2ccc(C(=O)Nc3ccccn3)cc2)cc1,-26.9%,1.0,-28.1%,0.0%,-25.1
CC(CCc1ccccc1)NC(=O)COC(=O)c1ccc(S(C)(=O)=O)c([N+](=O)[O-])c1 (stereo not drawn),3.0%[15.4 µM],-47.4,?,-0.1%,-89.2*
N#Cc1ccccc1NC(=O)CN1CCN(Cc2ccccc2)CC1,-0.5%[15.4 µM],-9.2,35.5µM*,0.1%,-5.8
O=C(O)c1ccccc1C(=O)Nc1cccc([N+](=O)[O-])c1,1.5%,6.5,8.0%,0.8%,13.2
CC1CCc2c(sc(NC(=O)CSc3nnc(-c4ccccc4)o3)c2C#N)C1 (stereo not drawn),13.4%,-13.4,-1.1%,1.1%,-5.9
O=c1[nH]c(=O)n(Cc2ccc(Oc3ccccc3)cc2)cc1Br,/,-12.3,/,3.5%,/
Cc1ccc(OCc2cc(=O)n3ccsc3n2)c(NC(=O)c2ccco2)c1,/,/,/,-1.3%,3.2
COc1ccc(NC(=O)CCn2c(=S)[nH]c3ccccc3c2=O)cc1OC,?,-2.1,21.0%,16.1%,-73.7*
CC(=O)c1nn(-c2ccc(OC(F)(F)F)cc2)nc1Nc1ccc(C)cc1,/,/,/,-0.4%,13.5
Cn1c(=O)oc2cc(S(=O)(=O)N3CCCC(C(=O)NCCc4ccc(Cl)cc4)C3)ccc21 (stereo not drawn),/,/,/,0.5%,/
CC(=O)c1cccc(NC(c2ccc(F)cc2)c2nnc(-c3ccccc3)o2)c1 (stereo not drawn),/,/,/,-1.4%,/
COc1cc(NC(=O)c2cc(Cl)c(OC)c(Cl)c2)ccc1NC(=O)c1cc2ccccc2o1,/,/,/,5.4%,/
SMILES,gsp ag,TSHR antagonist,gsp antagonist,RXFP1 agonist,RXFP1 antagonist
O=C(Nc1cc(F)ccc1F)N1CCN(c2ccnc3cc(Cl)ccc23)CC1,-43.6%,-12.7,?,6.6%,/
CCOc1ccc(CCNC(=O)c2cc3cccc4c3n2CCS4)cc1,/,/,/,11.7%,-14.1
CN1c2ccsc2C(O)=C(C(=S)Nc2ccc(F)c(Cl)c2)S1(=O)=O,-23.3%,-13.1,35.5µM*,0.8%,3.1
C[C@H]1CC2C3CCC4=CC(=O)C=C[C@]4(C)[C@@]3(Cl)[C@@H](O)C[C@]2(C)[C@@]1(O)C(=O)CO (stereo partly drawn),/,-4.0,/,/,/
CCOC(=O)c1ccc(NC(=O)C(C)N(c2ccc(OCC)cc2)S(C)(=O)=O)cc1 (stereo not drawn),/,/,/,2.0%,/
O=C(Nc1cccc([N+](=O)[O-])c1)c1cc2ccccc2cc1O,-24.0%,?,14.1µM*,1.8%,-69.5*
CC(C)(C)CC(=O)OCC(=O)[C@@]1(O)CC[C@H]2[C@@H]3CCC4=CC(=O)C=C[C@]4(C)[C@H]3[C@@H](O)C[C@@]21C,/,/,/,/,-19.2
CCOC(=O)c1sc(NC(=O)CSc2n[nH]c(-c3ccncc3)n2)c(C#N)c1C,-0.6%,-74.5*,?,0.4%,4.1
Cc1ccc(C(=O)N/N=c2\oc3ccccc3cc2C(N)=O)cc1,-27.4%,-7.6,-17.6%,3.9%,-3.7
CCn1c(=O)cc(SCC(=O)NCCCN2CCC(C)CC2)c2ccccc21,?,1.0,-7.2%,6.2%,18.6
Nc1nc(Sc2ccc([N+](=O)[O-])c3nonc23)c2[nH]cnc2n1,12.6µM*,/,-17.2%,/,13.4
O=C(Nc1nnc(C2CC2)s1)c1ccc(Cl)c(S(=O)(=O)N2CCc3ccccc3C2)c1,1.8%[15.4 µM],-90.4*,-8.2%,-0.4%,-13.3
CCOc1ccc(NC(=O)N2CC3CCCN3c3ccccc32)cc1 (stereo not drawn),/,/,/,1.7%,-60.8*
CC1=C(C(=O)Nc2cccnc2)C(c2cccc(Br)c2)n2nc(SCc3ccccc3)nc2N1 (stereo not drawn),/,/,/,0.4%,/
COC(=O)c1cc(Br)c(=O)n(-c2ccccn2)c1,0.0%,13.6,-10.5%,6.5%,-3.1
CC1(c2ccccc2)OC(C(=O)O)=CC1=O (stereo not drawn),/,/,/,/,-1.3
CC1CN(Cc2c(O)ccc3c2oc(=O)c2ccccc23)CC(C)O1 (stereo not drawn),28.2µM*,-10.5,0.4%,25.0%,6.8
CCc1cccc(NC(=O)CCCn2nc(C)c3c(C)n(-c4ccccc4)nc3c2=O)c1,13.2%,2.9,-12.9%,-0.3%,-65.6*
O=Cc1cc(Cl)ccc1OCCN1CCC(Cc2ccccc2)CC1,-14.8%,-0.1,0.3%,0.1%,-108.7*
O=C(Nc1cc(Cl)ccc1Oc1ccccc1)C1=COCCO1,-21.3%,8.4,-12.2%,0.1%,-75.5*
CCOC(=O)c1nnn(-c2nonc2N)c1CN1CCCC1,-57.6%,12.6,50.1µM*,-2.1%,8.3
C/C(CC(=O)Nc1ccc2c(c1)OCCO2)=N\NC(=O)COc1ccc(C)cc1,?,-4.7,0.3%,1.4%,-76.6*
COc1ccc(/C=N/Nc2cc(C)nc3c(C)cccc23)cc1,-20.1%,35.4,9.0%,1.6%,-28.4
CC(C)(C)c1ccc(OCc2ccc(C(=O)Nc3cccnc3)o2)cc1,?,-4.2,?,-2.7%,-63.7*
CC(=O)Nc1ccc(NC(=O)c2nc(S(=O)(=O)Cc3ccccc3)ncc2Cl)cc1,-7.4%,?,-3.5%,-2.7%,?
